# Results as given in PubChem BioAssay (NCATS).
# Results filed as inconclusive are left out. Values without a mark were called inactive. Active and inactive are the calls of the source. The call rests on the fitted dose curve; in most records, active means well fitted inhibition curve with a large enough effect; inconclusive means small, poorly fitted or top-dose-only effect; inactive means flat fitted curve, though single readings scatter.
# Molecular target: Aldehyde dehydrogenase, mitochondrial (Homo sapiens) (UniProt P05091)
# Experiment: qHTS for Inhibitors of the Aldehyde Dehydrogenase Family (ALDH2) Primary screen (AID 2061308);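 further: plate controls were vehicle for no effect and reference inhibitor for full effect; nearly all actives have a fitted effect of over 55% in size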
# Settings: ALDH2 enzyme inhibition qHTS, 1536-well; series mostly up to 56 µM; activity change, negative = inhibition: at the top concentration
SMILES,"activity change, negative = inhibition",Potency
O=C1C[C@@]2(C(=O)N1)C(=O)N(Cc1ccc(Br)cc1F)C(=O)c1cccn12,-16.6%,–
CN(C)C/C=C/C(=O)Nc1ccc(C(=O)Nc2cccc(Nc3ncc(Cl)c(-c4c[nH]c5ccccc45)n3)c2)cc1,11%,–
Nc1ccn(C2CO[C@H](CO)O2)c(=O)n1 (stereo not given in full),5%,–
CC(=O)Nc1cccc(-n2c(=O)n(C3CC3)c(=O)c3c(Nc4ccc(I)cc4F)n(C)c(=O)c(C)c32)c1,3.18%,–
O=C(OCC1OC(Oc2ccc(O)cc2COC(=O)C2(O)C(O)CCC(=O)C2OC(=O)C2C=CCC2)C(OC(=O)C2C=CCC2)C(O)C1O)C1C=CCC1 (stereo not given),-1.81% [at 16.9 µM],–
COc1cc(O)cc(C)c1C(=O)OC1C(CO)OC(n2ccc(=O)[nH]c2=O)C1OC(C)=O (stereo not given),35.9% [at 28 µM],–
COc1c(OCCCN2CCOCC2)ccc2c3n(c(=NC(=O)c4cnc(N)nc4)nc12)CCN3,-4.59% [at 11.2 µM],–
CC(C)n1nc(-c2ccc3oc(N)nc3c2)c2c(N)ncnc21,3.12%,–
CC12CCC3c4ccc(O)cc4CCC3C1CC(OC1OC(C(=O)O)C(O)C(O)C1O)C2O (stereo not given),-11.2%,–
CO[C@@H](C)Cn1c(=O)n(C)c2cnc3ccc(-c4cncc(C(C)(C)O)c4)cc3c21,-16.1%,–
Cc1nc(NC(=O)N2CCC[C@H]2C(N)=O)sc1-c1ccnc(C(C)(C)C(F)(F)F)c1,-0.441%,–
C[C@@H](Oc1cc(-c2cnn(C3CCNCC3)c2)cnc1N)c1c(Cl)ccc(F)c1Cl,–,inactive
COCCCc1sc(-c2ccccc2)nc1C(=O)Nc1ccccc1-c1nc2cc(CN3CCCC3)cnc2s1,-15.8% [at 28 µM],–
CC1C2=CC(=O)OC2(O)CC2C1CCC1C(C)(C)CCC(O)C21C (stereo not given),-3.16%,–
C=C1C2(CCC(=O)OC2(C)C)CC(OC(=O)/C(C)=C/C)C2(C)C13OC14C(=O)OC(C)(C(=O)C12C(=O)OC4C)C3OC(C)=O (stereo not given),9.09% [at 16.9 µM],–
CC1=CC(=O)[C@]2(O[C@@H]3O[C@@H](C)[C@H](O)[C@@H](O)[C@H]3OC(=O)/C=C/c3ccccc3)C=CO[C@@H](O[C@@H]3O[C@H](CO)[C@@H](O)[C@H](O)[C@H]3O)[C@H]12,-2.1% [at 16.9 µM],–
O=C(NOCC1CC1)c1ccc(F)c(F)c1Nc1ccc(I)cc1Cl,0.346%,–
Cc1nc(NC(=O)N2CCCC2C(N)=O)sc1-c1ccnc(C(C)(C)C(F)(F)F)c1 (stereo not given),5.22%,–
CC(C)(C)c1nc(-c2cccc(NS(=O)(=O)c3c(F)cccc3F)c2F)c(-c2ccnc(N)n2)s1,1.52%,–
CC(=O)c1c(O)cc(O[C@@H]2O[C@H](CO)[C@@H](O)[C@H](O)[C@H]2O)cc1O,-1.4%,–

SMILES,"activity change, negative = inhibition",Potency
Cc1ncc(NC(=O)c2ccc(CN3CCN(C)CC3)c(C(F)(F)F)c2)cc1Nc1nccc(-c2cccnc2)n1,12.3%,–
COC(=O)Nc1ccc(-c2nc(N3CCOCC3)c3cnn(C4CCN(Cc5cccnc5)CC4)c3n2)cc1,9.29%,–
NC1(Cc2ccc(Cl)cc2)CCN(c2ncnc3[nH]ccc23)CC1,11.8%,–
C[N+]1(C)[C@@H]2CC[C@H]1CC(OC(=O)C(O)c1ccccc1)C2 (stereo not given in full),0.786%,–
Cn1cnc2c(F)c(Nc3ccc(Br)cc3Cl)c(C(=O)NOCCO)cc21,55.4%,–
COc1ccc(C2(O)CCC(N3CC[C@@H](NC(=O)CNC(=O)c4cccc(C(F)(F)F)c4)C3)CC2)cn1 (stereo not given in full),-26.9%,–
Cn1nc(C(C)(C)C)cc1C(=O)N[C@@H](Cc1cccc(Cl)c1)C(=O)NCC#N,-1.9%,–
CC(=O)OC[C@]1(O)[C@H]2[C@H](OC(=O)CC(C)C)OC=C(CO[C@@H]3O[C@H](CO)[C@@H](O)[C@H](O)[C@H]3O)[C@H]2C[C@@H]1O,2.64% [at 28 µM],–
C=C1CC23CC(=O)C4C(CO)(CO)CCCC4(C)C2CCC1C3 (stereo not given),8.25%,–
CCCOc1ccc(CCc2nc3cc(-c4c(C)noc4C)ccc3n2CCN2CCOCC2)cc1,2.89%,–
c1cncc(CN2CCC(n3ncc4c(N5CCOCC5)nc(-c5ccc6[nH]ccc6c5)nc43)CC2)c1,6.07%,–
CC(C)=CCC[C@@](C)(O)[C@H]1CC[C@]2(C)[C@@H]1[C@H](O)CC1[C@@]3(C)CC[C@H](O[C@@H]4O[C@H](CO)[C@@H](O)[C@H](O)[C@H]4O[C@@H]4O[C@H](CO)[C@@H](O)[C@H](O)[C@H]4O)C(C)(C)[C@@H]3CC[C@]12C (stereo not given in full),3.78% [at 16.9 µM],–
Cn1cc(-c2[nH]c3cc(NC(=O)[C@H](N)C4CCCCC4)cc4c3c2C=NNC4=O)cn1,7.74%,–
C[C@H](O)[C@H](O)[C@H]1CNc2nc(N)[nH]c(=O)c2N1,-25.5%,–
Cc1cccc(S(=O)(=O)N2CCC[C@@H]2CCN2CCC(C)CC2)c1,-0.352%,–
CC(C)C1CCC(CO)=CC1/C=C(\CO)C(=O)OCC1(O)CCC(C(C)C)C2C=C(C(=O)O)COC(=O)C21 (stereo not given),-23.2% [at 28 µM],–
CCC(O)C(C)C1CCC(C(C)C(=O)O)O1 (stereo not given),-12.3%,–
COc1ccc(F)c(F)c1C(=O)c1cnc(NC2CCN(S(C)(=O)=O)CC2)nc1N,9.27%,–
CCn1nnc2c(N3CCOCC3)nc(-c3ccc(NC(=O)Nc4ccc(C(=O)N5CCN(C)CC5)cc4)cc3)nc21,12.8%,–
CC(=O)NC(C)c1ccc(Oc2ccc(OC(C)C)cc2)cc1 (stereo not given),6.43% [at 114 µM],–
